# Assay: JC-1 mitochondrial signal, unstimulated HepG2 cells – cell-based, JC-1 fluorescence, 24 h, 100 nL compound, profiling panel (AID 1167); note: test concentration not given here
# Settings: HepG2 mitochondrial potential, higher = more signal
row,Structure (SMILES),z-score
1,COC(=O)[C@@]1(Cc2ccc(F)cc2)[C@H]2c3cc(C(=O)N(C)C)n(CCc4ccc(O)c(O)c4)c3C[C@H]2CN1C(=O)c1ccccc1,0.86
2,CCOC(=O)C1=CC[C@@H](c2ccc(OC)cc2)N(S(=O)(=O)c2ccc(C)cc2)[C@H]1c1ccc(C)cc1,2.39
3,[N-]=[N+]=NCc1ccccc1[C@@H]1OC(c2ccc(OCCCO)cc2)=N[C@]1(Cc1ccccc1N=[N+]=[N-])C(=O)O,-1.44
4,COC(=O)[C@@]1(Cc2ccccc2)[C@H]2c3cc(C(=O)N(C)C)n(CCSC(=N)N)c3C[C@H]2CN1C(=O)c1ccccc1,0.121
5,Cc1ccc(S[C@]2(C(=O)NC(C)C)CC(=O)N(C3CCCCC3)[C@@H]2c2ccc(CO)cc2I)cc1,1.06
6,COC(=O)C(CC#Cc1ccc2c(c1)[C@]1(C(=O)N2)[C@H](C(=O)N2CCc3cc(OC)c(OC)cc3C2)[C@H]2C(=O)O[C@H](c3ccccc3)[C@H](c3ccccc3)N2[C@@H]1c1ccccc1OCCO)C(=O)OC,-0.0236
7,C=CC[C@@]12N=C(c3ccc(OCCCO)cc3)O[C@@H]1c1ccccc1N(CCC)C2=O,1.07
8,CCC(CC)C(O)C1C=CC2C(=O)N(c3ccccc3)C(=O)C2N1Nc1ccccc1F (stereo unspecified),0.387
9,C=C(COC)/C(=C/C[C@H](OC(C)=O)c1ccccc1OCCO)c1cc(C(=O)OC)ccc1OC,0.532
10,CN(C)CCCC[C@@H]1NC(=O)[C@@H]2C[C@H](C(=O)NCCCCCN)[C@H](c3cccc(OCCO)c3)N2C1=O,1.63
11,COC(=O)C[C@H]1O[C@@]2(C[C@@H]1[Si](C)(C)C)C(=O)N(C)c1ccccc12,1.23
12,NC(=O)N1C(=O)C2C(C1=O)C1C=C(CCCO)C2C(C2CC2)N1Cc1sc2ccccc2c1Cl (stereo unspecified),0.709
13,CCOC(=O)C1=CCC(c2cc3ccccc3[nH]2)N(CCN2CC(C(=O)OCC)=CCC2c2cc3ccccc3[nH]2)C1 (stereo unspecified),-0.4
14,COCC(=C=CC[C@H](O)c1ccccc1OCCO)C[C@H](O)COCc1ccccc1,1.37
15,COc1ccc([Si](C)(C)[C@@H]2[C@@H](CC(=O)N3CCC[C@H]3CO)O[C@]3(C(=O)N(Cc4ccc(N5CCOC5=O)cc4)c4ccccc43)[C@H]2C)cc1,0.391
16,C=C(CCCC)C(=O)CC[C@H](OC(=O)c1ccccc1-c1ccccc1C(=O)O)c1ccc(OCCO)cc1,0.236

row,Structure (SMILES),z-score
1,COC(=O)[C@@]1(Cc2ccc(F)cc2)[C@H]2c3cc(C(=O)N4CCCC4)n(Cc4ccccn4)c3C[C@H]2CN1C(=O)c1ccccc1,1.51
2,O=C1NC(=O)C2C1C=CC(C(O)c1ccc([N+](=O)[O-])cc1)N2Nc1ccccn1 (stereo unspecified),-0.969
3,CCCC#C[Si](O[C@H](CC)c1cn(Cc2ccccc2)nn1)(C(C)C)C(C)C,0.0193
4,COCCCNC(=O)[C@@]1(CCC(=O)OC(C)(C)C)COC(c2ccc(OCCCO)cc2)=N1,0.195
5,C=C(CCCC)/C(=C/C[C@H](OC(C)=O)c1cccc(OCCO)c1)c1cnc2ccccc2c1,1.86
6,CN(C)C(=O)[C@]1(Cc2ccccc2)N=C(c2ccc(OCCCO)cc2)O[C@@H]1c1ccccc1CN=[N+]=[N-],0.501
7,Cc1ccc(S[C@]2(C(=O)NCc3ccccc3)CC(=O)N(Cc3ccccc3C(F)(F)F)[C@@H]2c2ccc(CO)cc2)cc1,0.779
8,CCCN1C(=O)[C@]2(CCC(=O)OC(C)(C)C)N=C(c3ccc(OCCCO)cc3)O[C@@H]2c2ccccc21,1.01
9,C[N+](C)(C)CCCC[C@@H]1NC(=O)[C@H]2C[C@@H](C(=O)NCCCCCNC(=O)CS)[C@@H](c3cccc(OCCO)c3)N2C1=O,1.09
10,CO[C@H]1O[C@H](CO)[C@@H](OC(=O)Nc2ccccc2-c2ccccc2)[C@H](OC(=O)Nc2ccccc2)[C@H]1OC(=O)Nc1ccccc1,-0.216
11,CC(C)=C1C(=O)C(c2ccccc2)=C2CN3C(=O)N(CCc4ccccc4)C(=O)[C@]3(C)[C@H]21,1.87
12,C[C@]1(C(=O)O)c2ccccc2C(=O)N(Cc2cc(F)cc(C(F)(F)F)c2)[C@H]1c1ccc(CO)cc1,-0.23
13,CN(C)CCCNC(=O)[C@@]1(Cc2ccccc2I)c2ccccc2C(=O)N(C2CCCCC2)[C@H]1c1ccc(CO)cc1,-2.13
14,C#CCN1[C@@H](Cc2ccccc2)C(=O)O[C@H](Cc2ccccc2)[C@@H]1/C=C/C1CC1,2.46
15,CCCc1cc2c(n1CCc1ccc(Cl)cc1)C(C)C1CN(C(=O)c3ccccc3)C(C)(C(=O)OC)C21 (stereo unspecified),4.02

# Source: PubChem BioAssay
